# Test results as given in PubChem BioAssay AID618 (Sanford-Burnham Center for Chemical Genomics, 2007).
# Out of some 87,000 compounds screened, about 540 (0.62%) were called active. How the calls were made is not given here. Shown is part of a subset that was picked to be rich in actives. Entries that show only a call come without a potency. Potency and affinity values are given separately.
# Experiment: inhibitors of MT1-MMP promoter transcription, cell-based, luciferase reporter, luminescence (AID 618);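 further: actives suppress MT1-MMP promoter-driven transcription so potencies describe inhibitors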
# Conditions: MT1-MMP promoter luciferase reporter cells
row,SMILES,outcome
1,CCCCC(=O)c1ccc(O)cc1O,inactive
2,CN1C=CC(=C2C(=O)c3ccccc3C2=O)C=C1,inactive
3,O=C(Cn1nc(C(=O)O)c2ccccc2c1=O)NCCC1=CCCCC1,inactive
4,COc1cccc(-c2nc3ccc(O)cc3c(=O)o2)c1,inactive
5,CCOC(=O)N1CCN(C(=O)Cn2cc3c(n2)CCCC3)CC1,inactive
6,CSc1nc2nc(C(F)(F)F)cc(-c3ccccc3)n2n1,inactive
7,O=C1CC(=C2c3ccccc3-c3ccccc32)C(=O)N1CCN1CCN(c2ccccc2)CC1,inactive
8,O=C(NC1CCN(Cc2ccccc2)CC1)C1CCN(S(=O)(=O)c2cccc3cccnc23)CC1,inactive
9,CC(=O)c1ccc(OCC(O)CN2CCC(C)CC2)cc1 (centres undefined),inactive
10,CCOc1ccc(S(=O)(=O)N(C)c2ccc(OCC(=O)N3CCOCC3)cc2)cc1,inactive
11,Cc1nc2c(ccc3nc(NC(=O)c4ccc5c(c4)OCCO5)sc32)s1,active
12,c1ccc(-c2nnc(-c3cccc(-c4nnc(-c5ccccc5)o4)c3)o2)cc1,inactive
13,Cc1cc(NC(=O)c2ccccc2)sc1C,inactive
14,Cc1cc(C(=O)CSc2nc3ccccc3[nH]2)c(C)n1C,inactive
15,CCOC(=O)c1sc2nc(C)cc(C)c2c1N,inactive
16,Cn1c(=O)c2c(nc(NCc3ccccc3)n2Cc2ccc(F)cc2)n(C)c1=O,inactive
17,Cc1csc2nc(CSc3ccc(Cl)cc3)cn12,inactive
18,COc1ccc(OC)c(Nc2cc(-c3ccccc3)nc(N)n2)c1,active
19,CCOc1ccccc1C1CC(=O)NC2=C1C(=O)CCC2 (centres undefined),inactive
20,CCCN=Cc1c(CCC)[nH]n(-c2nc3ccccc3s2)c1=O,inactive
21,CCN(CC)c1ccc2c(c1)OC(N)=C(C#N)C2c1cccnc1 (centres undefined),active
22,CCOC(=O)N1CCN(C(=O)c2ccccc2Oc2ccccc2)CC1,inactive
23,CS(=O)(=O)Nc1ccc(C(=O)Nc2ccc3c(c2)OCCO3)cc1,inactive
24,COc1ccc(CCNc2nnc(Sc3nnnn3-c3ccccc3)s2)cc1OC,active

row,SMILES,outcome
1,COc1ccc(CS(=O)(=O)/C(Cl)=C(/Cl)C(=O)Nc2ccc(OC)nc2)cc1,active
2,Nc1nonc1C(=O)NCCNCc1cc(Br)ccc1OCc1ccccc1F,active
3,CCOc1cc(-c2noc(N)c2C(=O)OC)cc(OCC)c1OCC,inactive
4,Cc1cc2nc(-c3ccc(NC(=O)C(C)C)cc3)oc2cc1C,inactive
5,COc1cccc(-n2nnnc2SCC(=O)NC2CCCC2)c1,inactive
6,CCOC(=O)CCSc1nc(C)c2cc(C)c(C)cc2n1,inactive
7,COc1cc2nc(C)sc2cc1SC,inactive
8,CCOC(=O)c1cc(-c2ccccc2)n(CC(=O)N2CCCC2)c1C,inactive
9,Cc1cccc(NC(=O)c2cnc3ccccn3c2=O)c1,inactive
10,COc1ccc(Cl)cc1NS(=O)(=O)c1ccc(OC)c(OC)c1,inactive
11,COc1ccc(-c2nc(-c3ccccc3)no2)c(OC)c1,active
12,COc1ccc(-c2noc(-c3cccc(Cl)c3)n2)cc1OC,inactive
13,CCOC(=O)C1=NN(c2ccc(Cl)cc2)C(c2ccccc2)CC1=O (centres undefined),inactive
14,CC1CC(C)CN(c2oc(-c3ccco3)nc2C#N)C1 (centres undefined),inactive
15,Cc1ccc(-c2nnc(SCC(=O)N3CCCC3)o2)cc1C,inactive
16,CCc1nnc(NC(=O)CSc2nccn2-c2cccc(C)c2C)s1,inactive
17,Cc1ccc2nc(NC(=O)c3ccc(Cl)s3)sc2c1,inactive
18,CC1(C)N(OCc2ccccc2)C(=O)C(=O)N(OCc2ccccc2)C1(C)C,inactive
19,CCOC(=O)N1CCN(C(=O)c2ccc(CS(=O)(=O)c3ccc(OC)cc3)o2)CC1,inactive
20,O=C1C/C(=C/NCc2ccccc2)C(=O)N1,inactive
21,CCN(CC)CC(=O)c1c[nH]c2ccccc12,inactive
22,c1ccc(C2=Nc3ccccc3OC2)cc1,inactive
23,Cc1nn(-c2ccccc2)c2c1C1(C(=O)N(C(C)C)c3ccccc31)C(C#N)=C(N)O2 (centres undefined),inactive
24,Cc1[nH]nc2c1C(C(C)C)C(C#N)=C(N)O2 (centres undefined),inactive

row,SMILES,outcome
1,Cc1c(C(=O)N2CCOCC2)[nH]c2c1C(=O)CC(c1ccccc1Cl)C2 (centres undefined),inactive
2,Cc1ccc(-n2nc3c(c2NC(=O)c2ccc(OC(C)C)cc2)CS(=O)C3)cc1 (centres undefined),inactive
3,Cc1ccc(NC(=O)c2cc(C)on2)cc1,inactive
4,CN(C)/C=N/c1c(C#N)nnn1Cc1ccccc1,inactive
5,O=C(Oc1ccc2ccccc2c1)c1ccco1,inactive
6,COc1ccc(CCNS(=O)(=O)c2ccc(N3CCCC3=O)cc2)cc1,inactive
7,NC(=O)c1ccccc1-c1nc(-c2ccccc2)no1,inactive
8,O=C(Nc1cnc2ccccc2c1)c1ccncc1,inactive
9,Cc1cc(C)n(-c2nnc(C)n2/N=C/c2cc(Br)ccc2OCc2ccccc2)n1,inactive
10,COc1ccc(OCc2cccc(C(=O)Nc3cc(C)on3)c2)cc1,inactive
11,O=C(Nc1ccccc1)c1cc2ccccc2o1,inactive
12,CCOC(=O)c1c(NC(=O)CCl)sc(C(=O)N(CC)CC)c1C,active
13,OC(CCCCN1CCCCC1)c1ccccc1 (centres undefined),inactive
14,O=C(COC(=O)c1cccs1)c1ccccc1,inactive
15,O=C(NC1CCN(C(=O)N2c3ccccc3Sc3ccccc32)CC1)c1ccco1,inactive
16,Oc1ccccc1-c1cc(-c2ccc3c(c2)OCCO3)n[nH]1,active
17,CN(C)S(=O)(=O)c1ccc2nc(NC(=O)c3cccs3)sc2c1,inactive
18,Cc1ccc(-n2nc(-c3ccc(N)cc3)cc2N)cc1,inactive
19,CCOC(=O)c1c(NC(=O)Cc2cccs2)sc2c1CCCC2,inactive
20,COCCOC(=O)C1=C(C)NC2=C(C(=O)CCC2)C1c1cc2c(cc1Br)OCO2 (centres undefined),inactive
21,CCC(=O)c1ccccc1OCCCn1cncn1,inactive
22,CCOC(=O)CSc1nnc(N)s1,inactive
23,Cc1ccc(C(=O)NCc2cccs2)cc1S(=O)(=O)N1CCCCC1,inactive
24,Oc1ccc(Nc2nc(-c3ccc4ccccc4c3)cs2)cc1,active

row,SMILES,outcome
1,COC(=O)Cc1ccc(NC(=O)c2ccc(Br)o2)cc1,inactive
2,CSc1nc2sc3c(c2c(=O)n1C)CCC(C)C3 (centres undefined),inactive
3,O=C(CN1C(=O)c2ccccc2S1(=O)=O)Nc1cccnc1,inactive
4,O=C(c1cc(-c2ccc(Cl)cc2)on1)N1CCOCC1,inactive
5,CCc1ccc(OCc2ccc(C(=O)NCc3ccccn3)o2)cc1,inactive
6,COc1cc(NS(=O)(=O)c2ccc3c(c2)n(C)c(=O)n3C)cc(OC)c1,inactive
7,CCC(CO)Nc1ncnc2c1cnn2-c1ccc(OC)cc1 (centres undefined),inactive
8,COC(=O)CCn1nnc(-c2cccs2)n1,inactive
9,CC(=O)N1CCc2[nH]c3ccccc3c2C1,inactive
10,CCc1nnc(NC(=O)c2cc3c(s2)CCCCC3)s1,inactive
11,COc1ccccc1OCCSc1nnnn1-c1ccc(C)cc1,inactive
12,O=C(COc1ccc2ccccc2c1)NC1CC1,inactive
13,O=C(CN1CCOCC1)Nc1c2c(nc3ccccc13)N(Cc1ccccc1)CC2,inactive
14,CCOc1ccc(-c2cc(CCCC(=O)Nc3cccc(OC)c3)no2)cc1,inactive
15,O=C(Nc1ccc2c(c1)OCO2)c1cncc(Br)c1,inactive
16,Cc1ccc(C(=O)/C=C/Nc2ccccc2C(N)=O)cc1,inactive
17,CCSc1nc(N)c(C#N)c(-c2ccco2)c1C#N,inactive
18,CCOC(=O)c1[nH]c(C)c(C(=O)Nc2cc(Cl)ccc2C)c1C,active
19,S=c1sc2c(N3CCOCC3)ncnc2n1-c1ccccc1,inactive
20,CCN1C(=O)C2C(c3ccccc3F)NC(Cc3ccc(O)cc3)(C(=O)OC)C2C1=O (centres undefined),inactive
21,CCOc1cc(N2CCOCC2)c(OCC)cc1NS(=O)(=O)c1ccc(Cl)s1,active
22,COc1cccc(CN2C(=O)c3ccccc3C2C(=O)NCC2CCCO2)c1 (centres undefined),inactive
23,CCOC(=O)c1n[nH]c2ccccc12,inactive
24,CC(=O)Nc1ccc(N/C=C/C(=O)c2ccco2)cc1,inactive

row,SMILES,outcome
1,COCCCNC(=O)c1cccc(C(=O)NCCCOC)c1,inactive
2,Cc1[nH]nc2c1C(c1ccc(Cl)cc1)C(C#N)=C(N)O2 (centres undefined),inactive
3,CSc1ccccc1N=CC1=C(O)CC(C)(C)CC1=O,inactive
4,CCc1ccc(-c2nc(-c3ccncc3)no2)cc1,inactive
5,COc1ccc(NC(=O)/C(Cl)=C(/Cl)S(=O)(=O)Cc2ccccc2)cn1,active
6,COc1cccc(C(=O)Nc2ccccc2)c1,inactive
7,C=CCc1c(C)nc(SC)nc1Nc1ccc(C(C)=O)cc1,inactive
8,CC(C)Cc1ccc(S(=O)(=O)N2CCOCC2)cc1,inactive
9,C=CCn1c(SCc2cc(=O)n3ccsc3n2)nc2scc(C3CC3)c2c1=O,inactive
10,Nc1cccc(-c2nc3ccc(N)cc3s2)c1,active
11,O=C(CN1CCCCC1)N1c2ccccc2CCc2ccccc21,inactive
12,N#C/C(=C\c1ccc[nH]1)Sc1nc2ccccc2s1,inactive
13,COC(=O)c1ccccc1NC(=O)c1ccc(-c2cccc(Cl)c2)o1,inactive
14,Cc1ccc2[nH]c(-c3ccccc3)cc(=O)c2c1,active
15,CCOC(=O)c1c(C)c(C(=O)Nc2ccc3c(c2)OCO3)c(C)n1C,inactive
16,O=C(NCCOc1nc(N2CCOCC2)nc(N2CCOCC2)n1)Nc1ccc(Cl)cc1,inactive
17,Cc1nc2sc(C(c3cccs3)N3CCN(c4ccccc4)CC3)c(O)n2n1 (centres undefined),inactive
18,CCOC(=O)N1CCC(NC(=O)c2ccc3c(c2)sc2nc(-c4cccc(OC)c4)cn23)CC1,inactive
19,O=C(Oc1ccc(Br)cc1)c1cncc(Br)c1,inactive
20,COc1ccc(C)c(S(=O)(=O)Nc2ccc(OCC(=O)O)cc2)c1,inactive
21,CCC(C)NC(=O)c1cc2cc3ccc(OC)cc3nc2s1 (centres undefined),inactive
22,Nc1ccc2oc(-c3cccs3)nc2c1,inactive
23,COc1ccc(N2CCN(C(=O)CSc3nnc(-c4cccnc4)n3-c3ccc(F)cc3)CC2)cc1,inactive
